pAkt inh: Akt phosphorylation inhibition | 360,000 tested, 0.32% active | activity change, % for hits at 50 µM | Neuro2A IGF-stimulated pAkt S473 HTRF, 20 min; hits give low values; in the data active = activity change below about -80%; inconclusive = mostly about -51% to -80%
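Neuro2A cells (4,500/well, DMEM with 0.5% FBS) were treated with compound at a single 50 µM final concentration, stimulated with 6 nM IGF for 20 min at 37 °C, and lysed. Phospho-Akt Ser473 was read by HTRF as 665/615 ratio ×10^4.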
Six1-Eya2 blk: inhibitors of human Six1/Eya2 interaction | 360,000 tested, 0.56% active | activity change, % (concentration not given with the values) | AlphaScreen GST-Six1/His-Eya2 binding, biochemical; hits give low values
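GST-Six1 + His-Eya2 (5X stock: 250/500 nM); Tris pH 8.0, 300 mM NaCl, 0.05% BSA, 0.02% Tween 20; GSH donor/Ni acceptor beads; 1 h 37 °C dark; AlphaScreen readout.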
CCT modulator: changes cytosolic chaperonin activity. purified chaperonin ATPase assay, HTRF ADP detection, 30 min. activity change, % (concentration not given with the values), hits read low. 360,000 tested, 0.3% active. AID 651819; in the data active = activity change below about -30%
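Nucleotide hydrolysis assay: TRiC at 20–40 nM final (set by batch activity) with 10 uM ATP, 30 min at 37 °C, in presence of 76 uM compound. Detection by competitive ADP HTRF, 30 min ambient.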
CtBP-E1A blk: CtBP/E1A binding inhibition; AID 651724; activity change, % (concentration not given with the values); 340,000 tested, 0.49% active; AlphaScreen GST-E1A/His-CtBP binding, 1536-well; hits give low values
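In 5 uL wells, 23 nL compound meets equimolar GST-E1A and His-CtBP (5X stock 125 nM each) for 2 h, 37 °C. Beads (5X, 50 ug/mL) then 1 h, 37 °C, dark.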
* hit, by the source's call; i = inactive; ? = inconclusive; . = no result given. In the library only some 1.2% were active in any assay of this set; here they are far more common. Cut-off read from the data, not from the text of the source, unless noted: active = activity change below about -65%; inconclusive = mostly about -30% to -63%; inactive = weaker than that. % is set by controls: 0 for no effect and ±100 for the full control effect.

SMILES	pAkt inh	Six1-Eya2 blk	CCT modulator	CtBP-E1A blk
O=C(CCCOC(=O)c1ccc(O)cc1O)c1ccc(Br)cc1	i	-13	-1	4
CC1CN(C(=O)COC(=O)Cc2ccc(Cl)cc2)CC(C)O1 (stereo not given)	i	5	2	9
CCc1cc(C)cc(OCCNC(=O)c2ncn[nH]2)c1	i	-28	1	10
COc1ccc(C(=O)Nc2ccc(Cl)c(Cl)c2)c(OC)n1	-129%*	12	1	-2
COc1cc(C(=O)Nc2ccc(S(=O)(=O)N3CCCCC3)cc2)ccc1OCC(=O)N1CCOCC1	i	0	-1	-4
O=C(COc1ccc(Cl)cc1)NNC(=O)c1ccccn1	i	?	0	?
Cc1nc2c(C#N)c(C)[nH]n2c(=O)c1Cc1ccccc1	i	-25	-8	11
CC(=O)Nc1ccc(S[C@@H](CCN2CC[C@H](C(C)(C)C)CCC2=O)c2ccccc2)cc1	i	-13	-36*	-6
CCOc1ccccc1C(=O)N/N=C/c1cccc2cccnc12	i	?	-5	?
O=C(OCc1ccccc1)c1ccc(Br)o1	-107%*	39	-4	13
OC(COc1cccc2ccccc12)CN1CCOCC1 (stereo not given)	i	1	-1	-5
O=C(NC(=S)NNC(=O)c1ccccc1O)c1cccnc1	i	-90*	-9	.
COCc1cc(CNC(=O)C2CCC(=O)N(Cc3cccc(OC)c3)C2)[nH]n1 (stereo not given)	i	1	-48*	8
CCOC(=O)N1CCN(C(=O)c2oc3ccc(S(=O)(=O)N4CC(C)CC(C)C4)cc3c2C)CC1 (stereo not given)	i	0	-2	-8
O=[N+]([O-])c1cccc(COc2ncnc3cc([N+](=O)[O-])ccc23)c1	i	-72*	-14	-88*
CCN(CC)C(=O)c1sc(NC(=O)Cc2ccccc2)c(C#N)c1C	-115%*	3	-1	0
Cc1ccccc1S(=O)(=O)Cc1ccc(C(=O)N2CC(C)CC(C)C2)o1 (stereo not given)	i	-6	-1	3
CC(C)(C)c1nnc(N/N=C/c2ccccc2O)n(N)c1=O	i	-91*	2	-2
Cc1ccccc1C(=O)Oc1ccc2ccc(O)cc2c1	i	-5	-2	6
O=C(NNC(=O)c1sccc1-n1cccc1)Nc1ccc(F)cc1	i	-3	-3	-1
Oc1c(C(Nc2nccs2)c2ccc(C(F)(F)F)cc2)ccc2cccnc12 (stereo not given)	i	?	0	?
O=S(=O)(Nc1ccccn1)c1ccc(-n2cccn2)cc1	.	15	-82*	.
Cc1ccc2nc(CC(O)(c3ccccc3)c3ccccc3)ccc2c1	i	9	0	1
CSCC[C@H](NC(=O)OC(C)(C)C)C(=O)N/N=C/c1cccc2cccnc12	i	?	1	-75*
O=C(COc1ccc(-c2ccccc2)cc1)N1CCN(C(=O)c2cccs2)CC1	i	-74*	-1	7
SMILES	pAkt inh	Six1-Eya2 blk	CCT modulator	CtBP-E1A blk
Cc1c(O)c(CN2CCCC2)cc2c3c(c(=O)oc12)CCC3	i	-2	-2	-10
CCc1nnc(NC(=O)CCn2cnc3ccccc3c2=O)s1	i	8	-31*	6
CCn1c2ccc(C)cc2c2nc3cc(C(=O)O)ccc3nc21	i	-69*	-3	-66*
O=C(c1ccccc1)n1nc(-c2ccccc2)nc1NCc1ccco1	i	6	-1	5
Cc1nn2c(-c3cccc(NC(=O)c4ccco4)c3)nnc2c2ccccc12	i	-69*	-5	-88*
CCOc1ccc(C(=O)Nc2nnc(S(=O)(=O)Nc3ccccc3C)s2)cc1	i	-2	1	-1
Cc1c(C(=O)Nc2ccccc2)cn2c(nc3ccccc32)c1C#N	i	-8	-2	-16

Assay outcomes (PubChem)
